Our source for the growth values is PubChem BioAssay (NCI).

Holding throughout (assay): NCI-60 one-dose screen, 48 h (100 = growth as untreated, 0 = no growth, -100 = all killed)
Experiment [1] relates to HCT-15 colon. Particulars: 10 µM unless noted.
Experiment [2] relates to HT29 colon. As to conditions: 10 µM unless noted.
For experiment [3], the system named is SNB-75 CNS. As to conditions: 10 µM unless noted.
In experiment [4] the test system is SNB-19 CNS. Particulars: 10 µM unless noted.
The test system of experiment [5] is U251 CNS. Particulars: 10 µM unless noted.
In experiment [6] the test system is PC-3 prostate. Particulars: 10 µM unless noted.
Experiment [7] has as its system SK-MEL-5 melanoma. As to conditions: 10 µM unless noted.
Experiment [8] deals with UACC-62 melanoma. Particulars: 10 µM unless noted.
For experiment [9], the system named is LOX IMVI melanoma. Particulars: 10 µM unless noted.
For experiment [10], the system named is SK-MEL-28 melanoma. Particulars: 10 µM unless noted.
Experiment [11] has as its system SK-MEL-2 melanoma. Particulars: 10 µM unless noted.
In experiment [12] the test system is EKVX NSCLC. Particulars: 10 µM unless noted.
Experiment [13] has as its system SN12C renal. Particulars: 10 µM unless noted.
Experiment [14] relates to UO-31 renal. Particulars: 10 µM unless noted.
For experiment [15], the system named is TK-10 renal. Particulars: 10 µM unless noted.
For experiment [16], the system named is CAKI-1 renal. As to conditions: 10 µM.
Experiment [17] has as its system A498 renal. As to conditions: 10 µM unless noted.
Experiment [18] deals with CCRF-CEM leukemia. As to conditions: 10 µM unless noted.
In experiment [19] the test system is MOLT-4 leukemia. As to conditions: 10 µM unless noted.
Experiment [20] deals with ACHN renal. Particulars: 10 µM unless noted.

Compounds without any hit were thinned out: in the full panel of roughly 83,000, 20% have a hit.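 Cells were grown in 96-well plates and exposed to the test compound at a single concentration for 48 hours; results are reported as percent growth, with values below 10 considered active.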 Values without a mark were called inactive. Calls of active or inactive are those of the source.

As to `O=c1oc2ccc(-c3ccc(F)cc3F)cc2c(=O)n1-c1cccc(C(F)(F)F)c1`, the growth in experiment [1] is 9.93% (active); in [2], 91.3%; in [3] it was 15.5%; in [4], 9.99% (active); in [5], 10.2%; in experiment [6], 6.82% (active). Moreover, the growth in experiment [7] was -72.4% (active); in [8], -6.07% (active); in experiment [9] it was 0.939% (active); in [10] it was 23.4%; in [11] it was -12.5% (active); in experiment [12], 8.73% (active). Further, the growth was 1.14% (active) in experiment [13]; -18.5% (active) in [14]; 15.4% in [15]; -12.2% (active) in experiment [16]; -34.1% (active) in [17]; 22.6% in [18]. Besides, the growth in experiment [19] was 5.65% (active).
Turning to `O=S(=O)(Nc1cc(Cl)c(F)c(Cl)c1)c1ccc(-c2cnc(C3CC3)o2)cc1`, the growth in [1] is 35.2%; in experiment [2], 13.4%; in experiment [3] it was -4.2% (active); in experiment [4] it was 44.3%; in experiment [5], 30.4%; in [6], 25.2%. Also, the growth in experiment [7] is 28.8%; in experiment [8], 42.6%; in [9] it was 43.2%; in [10], 66.7%; in [11] it was 51.9%; in experiment [12], 47.6%. The growth in experiment [13] was 48.7%; in experiment [14], 56.8%; in experiment [20] it was 49.4%; in experiment [16] it was 12%; in experiment [17], 15.5%; in [18], 20.7%. For the same compound, the growth in experiment [19] is 38%.
Regarding `COc1ccc(S(=O)(=O)n2cc(C=O)c3ccccc32)c(OC)c1`, the growth was 40% in experiment [1]; 107% in [2]; 75.3% in [3]; 85% in experiment [4]; 52.8% in [5]; 66.3% in experiment [6]. Moreover, the growth in experiment [7] is 67.3%; in [8] it was 63.1%; in [9], 64.3%; in [10], 83.8%; in experiment [11], 96.1%; in experiment [12], 91.4%. Further, the growth is 85.2% in experiment [13]; 52.4% in experiment [14]; 106% in [15]; 52.5% in experiment [16]; 92.4% in [17]; 33.5% in experiment [18]. In addition, the growth in experiment [19] is 29.2%.
As for `CN(C)c1ncc(/C=C2\SC(=S)N(Cc3ccccc3Cl)C2=O)s1`, the growth in [1] was 84.6%; in experiment [2], 88.8%; in experiment [3] it was 88.1%; in experiment [4], 78.6%; in experiment [5] it was 42%; in experiment [6], 91.1%. Moreover, the growth in [7] was 101%; in experiment [8], 94.6%; in experiment [9] it was 69.2%; in experiment [10], 104%; in experiment [11], 86%; in [12], 81.7%. The growth in [14] is 47.7%; in experiment [15], 96.7%; in experiment [20] it was 76.2%; in experiment [16] it was 79.1%; in experiment [18] it was 77.3%; in [19], 82%.
With `CCNC(=O)Oc1ccc(/C(=C(/C)c2ccc(Cl)cc2)c2ccc(OCCN3CCCC3)cc2)cc1`, the growth in experiment [1] is 60.5%; in [2] it was 19.6%; in experiment [3] it was 85.7%; in experiment [4] it was 81.6%; in [5], 60.1%; in experiment [6], 82.4%. Also, the growth in experiment [7] was 86.3%; in [8] it was 98.3%; in [9], 49.2%; in experiment [10] it was 89%; in experiment [11], 104%; in experiment [12], 80.2%. Further, the growth in experiment [14] was 65.8%; in [15], 97.6%; in experiment [20] it was 95%; in experiment [16], 85.7%; in experiment [19], 58.6%.
Turning to `COc1cc2c3c(n(CCCN4CCCC4)c(=O)c2cc1OC)-c1cc2c(cc1C3=O)OCO2`, the growth in experiment [1] is -61.7% (active); in experiment [2], -76% (active); in experiment [3], -74.6% (active); in experiment [4] it was -48.9% (active); in experiment [5], -96.2% (active); in experiment [6] it was -64.5% (active). The growth in [7] was 87.5%; in [8], 73.9%; in experiment [9], -80.1% (active); in [10], -74.1% (active); in experiment [12] it was -55.3% (active); in experiment [13], 11.8%. The growth in experiment [14] was 40.4%; in [15], -86% (active); in experiment [20], 55.6%; in experiment [16], 55.3%; in [17], 80.2%; in experiment [18] it was -11.9% (active).
Consider `CCOC(=O)/C(F)=C/C1CC1CCc1cccc(C(F)(F)F)c1` (configuration not stated), for which the growth in [1] is 101%; in [2], 107%; in experiment [3] it was 102%; in experiment [4], 97.1%; in experiment [5], 113%; in [6] it was 105%. The growth in experiment [7] was 100%; in experiment [8], 96.5%; in experiment [9], 102%; in experiment [10], 98.8%; in [12] it was 101%; in experiment [13], 104%. Also, the growth in experiment [14] is 90.4%; in experiment [15], 99.5%; in experiment [20] it was 100%; in [16], 89.4%; in experiment [17], 93.7%; in experiment [18] it was 110%. In experiment [19], the growth was 104%.
Consider `COCCOc1ccc(-c2csc(NC(=O)CN3CCN(CCO)CC3)n2)cc1NS(=O)(=O)c1cccc2c(N(C)C)cccc12`, for which the growth was 85% in [1]; -68.5% (active) in experiment [2]; 88.6% in [3]; 62.2% in experiment [4]; 49.1% in [5]; 76.1% in [6]. The growth in [7] was 86.5%; in [8], 80.5%; in experiment [9], 11.8%; in experiment [10] it was 30.8%; in experiment [12], 80.5%; in experiment [13], 81.1%. Further, the growth is 65.3% in [14]; 107% in [15]; 85.8% in [20]; 92% in [16]; 79.4% in experiment [17]; 46.3% in experiment [18].
